Each structure is given as a SMILES string. Several values for one entry are separate records, joined by “and”; a condition that tells them apart may be missing. Equal entries are not always repeated. Records with an inconclusive call do not appear. Activity calls are given as the source filed them. Calls follow the shape of the dose curve; as a rule, active = well fitted curve in either direction with a large enough effect; inconclusive = small, poorly fitted or top-dose-only effect; inactive = flat fitted curve, though single readings scatter.

Sequence of Neuropeptide S receptor (Homo sapiens) (Q6W5P4 whole entry, looked up): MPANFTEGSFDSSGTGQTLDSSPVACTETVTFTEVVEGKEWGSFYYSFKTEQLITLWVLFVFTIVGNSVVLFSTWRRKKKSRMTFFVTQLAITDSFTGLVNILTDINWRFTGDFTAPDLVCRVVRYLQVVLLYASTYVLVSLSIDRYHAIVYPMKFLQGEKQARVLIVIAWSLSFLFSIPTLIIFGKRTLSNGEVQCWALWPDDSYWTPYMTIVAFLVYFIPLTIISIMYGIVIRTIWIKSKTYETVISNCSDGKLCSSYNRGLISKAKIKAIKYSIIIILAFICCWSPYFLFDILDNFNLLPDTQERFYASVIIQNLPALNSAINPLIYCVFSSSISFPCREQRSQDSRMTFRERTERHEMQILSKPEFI

This assay has as its target Neuropeptide S receptor (Homo sapiens) (UniProt Q6W5P4). Briefly: Confirmation Concentration-Response Assay for Antagonists of the Neuropeptide S Receptor: Robust Characterization of cAMP Signal Transduction. The conditions noted are these: CHO-NPSR cells, NPS-stimulated cAMP TR-FRET; series mostly up to 50.7 µM; activity, negative = inhibition: at the top concentration. In general terms: TR-FRET usually uses a lanthanide donor and a delayed reading to cut background.
For `COc1cccc(C2c3c(ncn(CCCN4CCOCC4)c3=N)Oc3ccc4ccccc4c32)c1` (stereo unspecified), the Potency was 4.87 µM (active).

`O=C(NCc1ccccc1)Nc1ncnc2c1C(c1ccccc1)c1c(ccc3ccccc13)O2` (stereo unspecified): the Potency is 30.7 µM (active).

As to `COc1ccc(C2c3c(ncn(Cc4ccccc4)c3=N)Oc3ccc4ccccc4c32)cc1OC` (stereo unspecified), the Potency is 13.7 µM (active). Still for that read-out and setting: for `COc1cccc(C2c3c(ncn(-c4cccc(OC)c4)c3=N)Oc3ccc4ccccc4c32)c1` (stereo unspecified) the value was 6.88 µM (active); for `COc1ccccc1C1c2c(ncn(-c3ccccc3)c2=N)Oc2ccc3ccccc3c21` (stereo unspecified), 4.34 µM (active). As to `COc1cccc(C2C(C#N)=C(NC(=O)CCc3ccccc3)Oc3ccc4ccccc4c32)c1` (stereo unspecified), the “activity, negative = inhibition” value was 1.79% (inactive). Consider `COc1ccc(C2c3c(nc(CCc4ccccc4)[nH]c3=O)Oc3ccc4ccccc4c32)cc1OC` (stereo unspecified), for which the “activity, negative = inhibition” value was -4.2% (inactive). With `COc1cccc(C2c3c(ncn(-c4ccc5c(c4)OCO5)c3=N)Oc3ccc4ccccc4c32)c1` (stereo unspecified), the Potency is 4.34 µM (active).

Consider `COc1cccc(C2c3c(ncn(-c4ccccn4)c3=N)Oc3ccc4ccccc4c32)c1` (stereo unspecified), for which the Potency is 17.3 µM (active). Consider `N=c1c2c(ccn1CCCc1ccccc1)Oc1ccc3ccccc3c1C2c1ccccc1` (stereo unspecified), for which the Potency is 2.74 µM (active). For `COc1cccc(C2c3c(ncn(-c4ccc(C(C)(C)C)cc4)c3=N)Oc3ccc4ccccc4c32)c1` (stereo unspecified), the Potency is 12.2 µM (active).

As for `Cc1c(C(O)(c2ccccc2)c2ccccc2)[n+]2ccccc2n1C`, the “activity, negative = inhibition” value is 1.1% (inactive). As for `COc1cccc(C2c3c(ncn(-c4ccccc4)c3=N)Oc3ccc4ccccc4c32)c1` (stereo unspecified), the Potency is 8.67 µM (active) and 1.54 µM (active). Regarding `COc1ccc(C2c3c(nc(Cc4ccccc4)[nH]c3=O)Oc3ccc4ccccc4c32)cc1OC` (stereo unspecified), the “activity, negative = inhibition” value was 5.64% (inactive). In the case of `Cc1nc2ccccn2c1P(=O)(c1ccccc1)c1ccccc1`, the “activity, negative = inhibition” value was 10.3% (inactive).

As for `COc1cccc(C2c3c(ncn(-c4cccnc4)c3=N)Oc3ccc4ccccc4c32)c1` (stereo unspecified), the Potency was 8.67 µM (active). Take `COc1cccc(C2c3c(ncn(-c4ccncc4)c3=N)Oc3ccc4ccccc4c32)c1` (stereo unspecified): the Potency is 13.7 µM (active). With `COc1cccc(C2c3c(ncn(-c4ccccc4C)c3=N)Oc3ccc4ccccc4c32)c1` (stereo unspecified), the Potency was 6.88 µM (active). Regarding `COc1cccc(C2c3c(ncn(-c4ccc(F)cc4)c3=N)Oc3ccc4ccccc4c32)c1` (stereo unspecified), the Potency is 12.2 µM (active).

`CC(C)(C)OC(=O)Nc1ncnc2c1C(c1ccccc1)c1c(ccc3ccccc13)O2` (stereo unspecified): the Potency is 10.9 µM (active). Turning to `CCC(C)(CCN1CCOCC1)N(Cc1cc2ccccc2n(C)c1=O)C(=O)C1CCCCC1` (stereo unspecified), the Potency is 0.0546 µM (active). As to `O=C(CCc1ccccc1)Nc1ncnc2c1C(c1ccccc1)c1c(ccc3ccccc13)O2` (stereo unspecified), the Potency was 4.34 µM (active).

For the compound `COc1ccc(C2c3ccc4ccccc4c3Oc3ncn(CCN4CCOCC4)c(=N)c32)cc1OC` (stereo unspecified), the Potency was 30.7 µM (active). Regarding `COc1cccc(C2c3c(ncn(-c4cccc(C)c4)c3=N)Oc3ccc4ccccc4c32)c1` (stereo unspecified), the Potency is 9.72 µM (active).

As to `N=c1c2c(ccn1CCc1ccccc1)Oc1ccc3ccccc3c1C2c1ccccc1` (stereo unspecified), the Potency was 3.87 µM (active).

`S=P(c1ccccc1)(c1ccccc1)c1nc(CCCc2ccccc2)n2ccccc12`: the “activity, negative = inhibition” value is 14.1% (inactive). On to `COc1ccc(C2c3c(ncn(CCc4ccccc4)c3=N)Oc3ccc4ccccc4c32)cc1OC` (stereo unspecified), for which the Potency was 27.4 µM (active).

As to `COc1ccc(C2c3c(N)nc(CCc4ccccc4)nc3Oc3ccc4ccccc4c32)cc1OC` (stereo unspecified), the Potency is 24.4 µM (active). `CCOC(=O)CC(=O)Nc1ncnc2c1C(c1ccccc1)c1c(ccc3ccccc13)O2` (stereo unspecified): the Potency is 3.07 µM (active). For `COc1cccc(C2c3c(ncn(-c4ccccc4SC)c3=N)Oc3ccc4ccccc4c32)c1` (stereo unspecified), the Potency is 4.87 µM (active).

As to `Cc1nc2ccccn2c1C(O)(c1ccccc1)c1ccccc1`, the “activity, negative = inhibition” value was 12.1% (inactive).

The values are drawn from PubChem BioAssay AID434936 (National Center for Advancing Translational Sciences (NCATS), 2010).
